The text below walks through data of PubChem BioAssay (NCATS).

Values without a mark were called inactive. Results filed as inconclusive are left out. Activity calls are given as the source filed them. Unless noted, the call rests on the fitted dose curve; in most records, active means well fitted curve in the direction sought with a large enough effect; inconclusive means small, poorly fitted or top-dose-only effect, or another doubt; inactive means no such curve, though single readings can be large; an effect the other way counts as inactive or inconclusive.

The nature of test [1]: qHTS for small molecule inhibitors of Yes1 kinase: Counter Assay (AID 686950).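 Further: no kinase present so only ADP-Glo detection of a fixed ADP amount is tested; luminescence from ADP-Glo reporting ADP in a fixed ATP and ADP mixture; 0% = DMSO wells with ATP plus ADP and -100% = ATP-only wells without ADP.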 Particulars: series mostly up to 76.9 µM. Summed up: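 ADP-Glo luminescence read after a 60 min room-temperature incubation of compound with an ATP/ADP mix (0.08 mM/0.02 mM) and no kinase, following a 20 min compound preincubation. Signal scaled between ATP+ADP (max) and 0.1 mM ATP-only (min) wells; Tris pH 7.5, Mg2+, DTT.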
For orientation: qHTS replaces the single test concentration by a dilution series.

The target in test [2] is Arylsulfatase A (Homo sapiens) (UniProt P15289). Kind of test: qHTS screen for enhancers of Arylsulfatase A (ASA1): LOPAC Validation Assay (AID 720538). Particulars: ASA enzyme activity, LOPAC qHTS enhancer assay; series mostly up to 57.5 µM. Summed up: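 SV40-transformed fibroblasts from an MLD patient (ASA-I179S) were treated with compound for 48 h at 37 C. They were then lysed with 0.5 mM pNCS substrate (final) for 14 h at room temperature and stopped with NaOH; signal read by fluorescence (Ex 525/Em 598 nm), with increase denoting enhanced activity.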

Test [3] can be described thus: qHTS for compounds that reverse cellular toxicity of Amyloid beta (A-beta) peptide in yeast: LOPAC Validation Assay (AID 720559).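 Further: plate controls were DMSO for no effect and equimolar ferric chloride plus clioquinol rescue for full effect.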 Particulars: yeast expressing A-beta; series mostly up to 46.1 µM. In a few lines:
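Yeast expressing toxic A-beta grown with pinned compounds at 30 C for 48 hr. Growth measured as absorbance at 600 nm; data normalized to DMSO and to an equimolar FeCl3/clioquinol mixture as positive control.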

The nature of test [4]: qHTS for Activators of Parkin Expression: LOPAC Validation Assay (NLuc Reporter) (AID 720572; further: potency means the concentration at half of the fitted maximal effect). Particulars: Parkin promoter NanoLuc reporter cells, luminescence; series mostly up to 46.1 µM. In a few lines:
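Compound effects on Parkin promoter activity were measured as NanoLuc luminescence after 24 h at 37 C. The neuronal reporter line also carried FLuc, which was read first. LOPAC compounds were tested at 7 concentrations, with normalization to DMSO (0%) and positive control (100%).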

In test [5] the target is T1, Hexokinase-4 (Homo sapiens) + Glucokinase regulatory protein (Homo sapiens) (UniProt P35557+Q14397). In words: qHTS assay for inhibitors of recombinant human GCK-GKRP interaction: Diaphorase-coupled assay (AID 743205). Particulars: G6PDH/diaphorase resorufin fluorescence; series mostly up to 57.5 µM. Summed up: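 Compounds pre-incubated 20 min with substrate, then 10 nM GST-GCK with 10 nM FLAG-GKRP added. GCK activity coupled via G6PDH and diaphorase to resorufin (5 mM glucose, 0.4 mM ATP, 0.15 mM NADP+, pH 7.6), read kinetically over 30 minutes at Ex 525/Em 590 nm.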

The target of test [6] is T1, Hexokinase-4 (Homo sapiens) + Glucokinase regulatory protein (Homo sapiens). Kind of test: qHTS assay for inhibitors of recombinant human GCK-GKRP interaction: ADP-Glo assay (AID 743206).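 Further: plate controls were DMSO plus enzyme for no effect and no enzyme for full effect.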 Particulars: ADP-Glo luminescence, 60 min, 0% = vehicle-only wells with enzyme present; series mostly up to 76.9 µM. Summed up: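 Pin-transferred compounds meet a 15 nM GST-GCK/15 nM FLAG-GKRP/2 uM S6P mix (dispense concentrations). ATP is then added to 0.4 mM final with 5 mM glucose, and the reaction runs 60 min at room temperature. ADP is quantified luminescently.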

The nature of test [7]: qHTS assay for small molecule agonists of the antioxidant response element (ARE) signaling pathway measured by Nrf2-dependant transcriptional activity (AID 720636; active means well fitted curve in the direction sought with a large enough effect in the repeat runs; an effect the other way counts as inactive or inconclusive;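 further: HepG2 cells with an ARE-driven luciferase reporter; % of control where 0% means no effect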). Particulars: ARE-luc HepG2, Nrf2 luciferase reporter, 16 h; series mostly up to 92.4 µM. In a few lines: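 HepG2 ARE-luc reporter line, 1% dialyzed FBS; 6 hr attachment at 37 C, compound pinned in, 16 hr at 37 C/5% CO2; ONE-Glo, 30 min RT, luminescence read.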

Test [8] can be described thus: qHTS assay for small molecule agonists of the antioxidant response element (ARE) signaling pathway measured by Nrf2-dependant transcriptional activity - cell viability counter screen (AID 720653; active means well fitted curve in the direction sought with a large enough effect in the repeat runs; an effect the other way counts as inactive or inconclusive; further: on the % scale 0 is the no-effect control and ±100 the full control effect). Particulars: ARE-bla HepG2 viability, CellTiter-Glo ATP luminescence, 16 h; stronger effect = lower value. In a few lines:
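Cytotoxicity counter screen: intracellular ATP quantified by CellTiter-Glo luminescence in the same ARE-bla HepG2 plates, after 16 h compound exposure and a 2 h beta-lactamase substrate step.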

Test [9] can be described thus: qHTS for Activators of Parkin Expression: LOPAC Validation Assay (FLuc Reporter) (AID 720573). Particulars: Cell line, PRKN promoter firefly luciferase reporter, vehicle wells = 0, positive control = 100%; series mostly up to 46.1 µM. Summed up:
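Neuronal cell line stably expressing FLuc/NLuc coincidence reporter under the Parkin promoter, 1,500 cells/well, dosed 24 h after seeding in 7-point series for 24 h at 37 C. FLuc luminescence read; normalized to DMSO and positive control (100%).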

The nature of test [10]: qHTS assay for small molecule antagonists of the retinoid-related orphan receptor gamma (ROR-gamma) signaling pathway - cell viability counter screen (AID 720652; active means well fitted curve in the direction sought with a large enough effect in the repeat runs; an effect the other way counts as inactive or inconclusive;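 further: CHO reporter cells with doxycycline-induced ROR-gamma expression; compound exposure lasted 16 hr before ATP read; on the % scale 0 is the no-effect control and ±100 the full control effect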). Particulars: RORgamma reporter cell line viability counter screen; series mostly up to 92.2 µM. Summed up: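 Steps: seed CHO cells bearing TET-inducible ROR and ROR response element-luciferase; rest 5 hr at 37 C; add compound, then doxycycline; incubate 16 hr; add CellTiter-Glo and read luminescence as ATP-based viability.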

Sequence of Arylsulfatase A (Homo sapiens) (P15289 whole entry, looked up): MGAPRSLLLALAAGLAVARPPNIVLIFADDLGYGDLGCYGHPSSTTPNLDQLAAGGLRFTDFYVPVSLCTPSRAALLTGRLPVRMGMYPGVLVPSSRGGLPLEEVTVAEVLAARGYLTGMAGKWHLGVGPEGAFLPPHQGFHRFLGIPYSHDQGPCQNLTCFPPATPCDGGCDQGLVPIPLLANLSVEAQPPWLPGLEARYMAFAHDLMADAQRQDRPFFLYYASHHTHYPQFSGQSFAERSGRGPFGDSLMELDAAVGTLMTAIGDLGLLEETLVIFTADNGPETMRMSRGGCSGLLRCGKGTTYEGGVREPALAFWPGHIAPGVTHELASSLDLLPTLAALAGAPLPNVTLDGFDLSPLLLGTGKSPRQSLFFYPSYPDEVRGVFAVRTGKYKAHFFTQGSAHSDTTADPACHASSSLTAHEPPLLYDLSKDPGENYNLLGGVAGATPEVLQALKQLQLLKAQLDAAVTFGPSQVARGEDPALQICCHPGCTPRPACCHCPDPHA
T1 sequence (P35557 whole entry, looked up): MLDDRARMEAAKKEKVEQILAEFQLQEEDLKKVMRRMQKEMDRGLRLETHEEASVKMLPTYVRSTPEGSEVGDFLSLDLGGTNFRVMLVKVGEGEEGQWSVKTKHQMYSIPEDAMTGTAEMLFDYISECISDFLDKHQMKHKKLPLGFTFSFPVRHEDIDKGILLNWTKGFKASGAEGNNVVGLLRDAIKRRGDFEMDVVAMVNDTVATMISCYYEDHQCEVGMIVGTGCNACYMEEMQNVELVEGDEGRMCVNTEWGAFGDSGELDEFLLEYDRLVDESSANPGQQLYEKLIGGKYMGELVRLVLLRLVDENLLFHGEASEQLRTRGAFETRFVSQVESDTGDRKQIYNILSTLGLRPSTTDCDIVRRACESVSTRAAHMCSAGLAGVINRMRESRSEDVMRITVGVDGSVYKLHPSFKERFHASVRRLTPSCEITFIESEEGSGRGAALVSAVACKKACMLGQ
T1 sequence (Q14397 whole entry, looked up): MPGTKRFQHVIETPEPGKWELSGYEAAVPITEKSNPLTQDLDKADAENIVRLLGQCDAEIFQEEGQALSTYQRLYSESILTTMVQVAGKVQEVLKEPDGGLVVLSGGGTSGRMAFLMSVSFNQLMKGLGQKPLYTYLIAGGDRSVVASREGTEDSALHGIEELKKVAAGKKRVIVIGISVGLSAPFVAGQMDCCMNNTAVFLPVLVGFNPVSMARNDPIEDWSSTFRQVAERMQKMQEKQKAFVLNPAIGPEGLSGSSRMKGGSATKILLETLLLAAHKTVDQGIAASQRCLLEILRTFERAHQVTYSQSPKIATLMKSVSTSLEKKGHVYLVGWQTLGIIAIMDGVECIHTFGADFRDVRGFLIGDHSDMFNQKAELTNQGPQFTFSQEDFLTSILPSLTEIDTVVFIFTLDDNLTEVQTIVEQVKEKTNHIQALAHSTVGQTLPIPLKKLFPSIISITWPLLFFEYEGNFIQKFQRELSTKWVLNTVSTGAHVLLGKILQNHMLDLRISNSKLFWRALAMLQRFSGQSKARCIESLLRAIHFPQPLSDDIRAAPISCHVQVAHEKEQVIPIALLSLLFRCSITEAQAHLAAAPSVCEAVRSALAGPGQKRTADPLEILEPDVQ

Consider `Nc1ncnc2nc(-c3ccc(N4CCOCC4)nc3)cc(-c3cccc(Br)c3)c12`, for which the compound was called inactive in [1], in test [2] and in [3].
As to `Nc1nc2ccc(OC(F)(F)F)cc2s1`, the result in [1], in test [3], in test [5] and in test [6] was inactive. Besides, in [4], the Potency entry is “inactive”.
With `Cc1c(C)c2c(c(C)c1O)CCC(C)(COc1ccc(CC3SC(=O)NC3=O)cc1)O2` (stereo not given), the compound was classed as inactive in [1] and in test [7]. The max response in test [8] was 5.17%.
On to `CC[C@H](Nc1ncnc2nc[nH]c12)c1nc2cccc(F)c2c(=O)n1-c1ccccc1`, for which, in [1], the result was inactive.
As to `C[C@]12CCC(=O)C=C1CC[C@@H]1[C@@H]2[C@@H](O)C[C@@]2(C)[C@H]1CC[C@]2(O)C(=O)CO`, the compound was classed as inactive in test [1], in [2], in test [3], in test [9], in [7] and in test [5]. Moreover, the outcome in test [6] was inactive. In addition, the Potency result in test [4] is “inactive”. Besides, the max response in test [8] was -2.33%.
For the compound `O=c1[nH]cnc2[nH]ncc12`, the result in test [2], in [3], in test [9], in [7], in [10] and in test [5] was inactive. Besides, in test [6], the outcome was inactive. In addition, in test [4], the Potency result is “inactive”. In test [8], the max response is -4.44%.
As to `OCCn1cc(-c2cnc3nnn(Cc4ccc5ncccc5c4)c3n2)cn1`, the outcome in test [1] was inactive.
Take `CCOC(=O)C1=C[C@@]2(CC)CCCN3CCc4c(n1c1ccccc41)[C@H]32`: in test [1], the call was inactive.
`CC(C)C[C@H](NC(=O)[C@@H](O)[C@H](N)Cc1ccccc1)C(=O)O`: the result in test [1], in [2], in test [3], in test [9], in test [5] and in test [6] was inactive. In addition, the Potency result in [4] is “inactive”.
Consider `CCN(CCCO)CCCOc1ccc2c(Nc3cc(CC(=O)Nc4cccc(F)c4)[nH]n3)ncnc2c1`, for which the call in test [1] was inactive.
`CN(C)C(=O)c1ccc(S(=O)(=O)c2ccc(NC(=O)[C@@](C)(O)C(F)(F)F)c(Cl)c2)cc1`: the compound was called inactive in [1].
Same read-out and setting: as for `Cc1csc(NC(=O)c2sc3nc4c(c(C(F)(F)F)c3c2N)CCC4)n1`, the entry is “inactive”.
Consider `NC(N)=NC(=O)c1nc(Cl)c(N)nc1N`, for which the call in [1], in test [3], in [9], in test [7], in test [10] and in test [5] was inactive. Moreover, the outcome in test [6] was inactive. Besides, the Potency entry in [4] is “inactive”. In addition, the max response in [8] was -15%.
For `Cc1cc(Nc2nc(N[C@@H](C)c3ncc(F)cn3)ncc2Cl)n[nH]1`, in [1], the compound was called inactive.
As for `CC(C)(Sc1ccc(CCN(CCCCC2CCCCC2)C(=O)NC2CCCCC2)cc1)C(=O)O`, the call in test [1], in test [2], in test [3], in test [9], in [7] and in test [5] was inactive. The result in test [6] was inactive. Besides, the Potency result in test [4] is “inactive”. The max response in test [8] was 1.89%.
With `COc1ccc2nc(S(=O)Cc3ncc(C)c(OC)c3C)[nH]c2c1` (stereo not given), in [1], the call was inactive. Also, the max response in test [8] is 1.66%.
Take `CCn1c(-c2nonc2N)nc2cnc(Oc3cccc(NC(=O)c4ccc(OCCN5CCOCC5)cc4)c3)cc21`: the call in test [1] was inactive.
On the same count and under the same terms, as for `COc1ccc(CC2=NN3C([C@@H](CCc4ccccc4)[C@@H](C)O)=NC(C)C3C(=O)N2)cc1OC` (stereo not given in full), the entry is “inactive”; as for `CCOc1ccn(-c2ccc(F)cc2)c(=O)c1C(=O)Nc1ccc(Oc2ccnc(N)c2Cl)c(F)c1`, “inactive”.
For `O=C(Nc1nc2ccccc2n1CCN1CCOCC1)c1cccc([N+](=O)[O-])c1`, the compound was classed as inactive in test [1], in test [2], in [3], in [5] and in [6]. Further, in test [4], the Potency entry is “inactive”.
Take `COc1ccc(CCN2CCN(CCCc3ccccc3)CC2)cc1OC`: in test [1], the outcome was inactive.
Still for that read-out and setting: as for `O=C(O)c1ccc(-c2c[nH]c3ccc(-c4ccccc4)cc23)cc1C1CCCC1`, the entry is “inactive”.
As to `Cc1oncc1C(=O)Nc1ccc(C(F)(F)F)cc1`, the outcome in [1], in [5] and in test [6] was inactive.
Take `Cn1cnc2c(F)c(Nc3ccc(Br)cc3Cl)c(C(=O)NOCCO)cc21`: the outcome in test [1] was inactive.
For the compound `Cc1[nH]c(=O)c(C#N)cc1-c1ccc2nccn2c1`, the result in test [1], in test [2], in test [3], in [9], in [5] and in test [6] was inactive. Moreover, the Potency entry in test [4] was “inactive”.
Consider `OC(CN1CCC(Cc2ccc(F)cc2)CC1)c1ccc(Cl)cc1` (stereo not given), for which the result in [1], in test [2], in test [3], in [9], in [5] and in [6] was inactive. Moreover, the Potency result in test [4] was “inactive”.
Turning to `Cc1cc(C=c2sc3nc4ccccc4n3c2=O)c(C)n1-c1ccccc1`, in test [1], the call was inactive.
As to `Cc1cccc(-c2[nH]c(C(C)(C)C)nc2-c2ccc3nccnc3c2)n1`, the result in [1], in [2], in [3], in test [9], in test [5] and in test [6] was inactive. The Potency result in test [4] is “inactive”.
With `Nc1nc2[nH]cc(CCc3ccc(C(=O)N[C@@H](CCC(=O)O)C(=O)O)cc3)c2c(=O)[nH]1`, in test [1], the compound was called inactive.
In the case of `CCC(C)N(C)C(=O)c1cc2ccccc2c(-c2ccccc2Cl)n1` (stereo not given), the outcome in [1], in test [2], in [3], in [9], in [5] and in test [6] was inactive. The Potency in [4] was 20.6 µM (active).
Take `COc1ccc(-c2ccc3c(N4CCOCC4)nc(N4C[C@@H](C)O[C@@H](C)C4)nc3n2)cc1CO`: the result in [1] was inactive.
In the case of `CCCS(=O)(=O)Nc1ccc(F)c(C(=O)c2c[nH]c3ncc(-c4ccc(Cl)cc4)cc23)c1F`, the call in test [1] was inactive.
